Laboratory results as given in PubChem BioAssay (NCATS).
Records with an inconclusive call do not appear. Entries that show only a call come without a potency. Values without a mark were called inactive. The source made the active and inactive calls. Calls follow the shape of the full dose curve.

Assay: Cytotoxicity counterscreen for inhibitors of SARS-CoV-2 cell entry (AID 1645845); also: nearly all actives have a fitted effect of over 50% in size
Settings: cell viability (SARS-CoV-2 entry assay cells); series mostly up to 57.1 µM
Procedure, shortened: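 After a 15 min room-temperature ATPLite 1step step, luminescence reflected ATP remaining in HEK293-ACE2 cells exposed to compound for 1 h plus 48 h at 37 C, with percent activity set by cell and no-cell controls.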
`CC1CCC(n2c3cnccc3c3cnc(Nc4ccc5c(n4)CCN(C(=O)CO)C5)nc32)CC1` (stereo not given) gave an activity change, negative = cytotoxicity of 4.82% [at 11.3 µM].
For `N#Cc1ccnc(N2C(=O)CC[C@H]2C(=O)N(c2cncc(F)c2)C(C(=O)NC2CC(F)(F)C2)c2ccccc2Cl)c1` (stereo not given in full), the Potency was “inactive”.
For `CC(C)(C)C(=O)CN1C(=O)[C@H](NC(=O)Nc2cccc(C(=O)O)c2)CN(C2CCCCC2)c2ccccc21`, the Potency was “inactive”.
For `O=C(O)c1cnn(-c2nc3cc(OC(F)(F)F)c(Cl)cc3[nH]2)c1`, the Potency was “inactive”.
With `CO[C@H]1O[C@@H]2O[C@@]3(C)CC[C@H]4[C@H](C)CC[C@@H]([C@H]1C)[C@@]24OO3` the Potency was “inactive”.
With `CC(C)=CCC[C@](C)(O[C@@H]1O[C@H](CO[C@@H]2O[C@H](CO)[C@@H](O)[C@H](O)[C@H]2O)[C@@H](O)[C@H](O)[C@H]1O)[C@H]1CC[C@]2(C)[C@@H]1[C@H](O)C[C@@H]1[C@@]3(C)CC[C@H](O[C@@H]4O[C@H](CO)[C@@H](O)[C@H](O)[C@H]4O[C@@H]4O[C@H](CO)[C@@H](O)[C@H](O)[C@H]4O)C(C)(C)[C@@H]3CC[C@]12C` the Potency was “inactive”.
For `COc1c(Nc2ncc(Cl)c(N[C@H]3[C@H](C(N)=O)[C@@H]4C=C[C@@H]3C4)n2)ccc2c1CCC(N1CCOCC1)CC2` (stereo not given in full), the Potency was “inactive”.
With `COc1cc2c(cc1OCCCN1CCCC1)N=C(N)C21CCC1` the Potency was “inactive”.
For `CCC(=O)O[C@]1(C(=O)CO)CC[C@H]2[C@@H]3CCC4=CC(=O)CC[C@]4(C)[C@H]3CC[C@@]21C`, the Potency was “inactive”.
In the case of `CCOc1ccc(-n2c([C@@H](C)N(Cc3cccnc3)C(=O)Cc3ccc(F)c(C(F)(F)F)c3)nc3ncccc3c2=O)cc1`, the Potency is reported as “inactive”.
